# The list is not random: actives were taken first. Their share in the collection is about 28%.
# CYP2C9 activ: human CYP2C9 activators, primary screen, biochemical, luminescence | hit rate 1.4% among 96,000 | recombinant CYP2C9, luciferin-H conversion; stronger effect = higher value; factor 1 = untreated enzyme, 0 = blocked | activation factor at 5 µM | Cytochrome P450 2C9 (Homo sapiens), P11712 | AID 1024, 2008;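 active = activation factor of 2 or more for CYP2C9 at a 5 µM dose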;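 note: 0 = sulfaphenazole-blocked wells and 1 = vehicle-only wells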
# Target sequence (P11712 whole entry, looked up): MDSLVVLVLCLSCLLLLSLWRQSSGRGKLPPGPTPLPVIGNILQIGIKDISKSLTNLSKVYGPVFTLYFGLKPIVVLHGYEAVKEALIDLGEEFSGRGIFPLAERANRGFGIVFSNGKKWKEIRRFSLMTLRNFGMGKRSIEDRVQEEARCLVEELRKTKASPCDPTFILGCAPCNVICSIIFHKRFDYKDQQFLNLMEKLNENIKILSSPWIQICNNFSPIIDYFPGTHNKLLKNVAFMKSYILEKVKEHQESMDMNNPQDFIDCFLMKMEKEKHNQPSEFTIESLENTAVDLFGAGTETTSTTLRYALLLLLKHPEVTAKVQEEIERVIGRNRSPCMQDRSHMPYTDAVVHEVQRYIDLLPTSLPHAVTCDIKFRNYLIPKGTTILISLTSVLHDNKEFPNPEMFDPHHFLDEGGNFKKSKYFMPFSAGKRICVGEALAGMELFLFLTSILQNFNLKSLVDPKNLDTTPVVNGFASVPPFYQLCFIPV
# CYP2C9 inhib: blockers of cytochrome P450 2C9 activity – biochemical, luminescence, ADME assay, primary screen; P11712; CYP2C9 Supersomes, luciferin-H conversion; inhibition, % at 5 µM; hit rate 20% among 96,000;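 active = blocking of liver enzyme CYP2C9 beyond about 50% at 5 µM, limit read from the data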
# CYP2C19 activ: human CYP2C19 activators, primary screen, biochemical, luminescence. Cytochrome P450 2C19 (Homo sapiens), P33261. 96,000 tested, under 10 active. recombinant CYP2C19, luciferin-H EGE luminescence; stronger effect = higher value; 0 = fully inhibited enzyme, 1 = untreated enzyme. activation factor at 5 µM;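 active = activation factor of at least 2 at 5 µM in the primary screen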;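 note: 0 = wells with 2.5 mM tranylcypromine and 1 = vehicle-only wells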
# CYP2C19 inh: blockers of cytochrome P450 2C19 activity – biochemical, luminescence, ADME assay, primary screen. inhibition, % at 5 µM. CYP2C19 Supersomes, luciferin-H EGE luminescence, 30 min. hit rate 21% among 96,000;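 active = CYP2C19 inhibition above a set limit at 5 µM in the primary screen, cut at about 50% in these data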;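 note: plate controls were negative control wells for no effect and 2.5 mM tranylcypromine positive control for full effect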
# PTK2B oligo ant: antagonists of Pyk2 self-association, primary screen, Q293 cells, FERM NanoBiT luminescence, HTS | stronger effect = lower value | z-score (the deposit names both 25 µM and 10 µM) | hit rate 0.83% among 99,000 | AID 1347419, 2020;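 active = Z-score of -3 or lower, scaled per plate to the spread of control and sample wells; inactive = z-score above -3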;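 note: negative z-score means lost luminescence so less FERM oligomerization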
# * hit, by the source's call; . = no result given.
SMILES,CYP2C9 activ,CYP2C9 inhib,CYP2C19 activ,CYP2C19 inh,PTK2B oligo ant
Cc1ccccc1NC(=O)C(C)c1cccc(C(=O)c2ccccc2)c1 (stereo not drawn),0.2,78*,0.1,91*,-0.81
CCOc1ccc(C(=O)Nc2cccc(-c3cc4ccccc4oc3=O)c2)cc1[N+](=O)[O-],0.3,65*,0.2,82*,-0.45
Brc1ccc(-c2nc3ccccc3s2)s1,1,2,1.1,-8,-1.1
COc1ccccc1N1CCN(C(=O)C(Cc2ccccc2)NC(=O)C2CCCCC2)CC1 (stereo not drawn),0.1,87*,0,99*,0.65
Cc1ccc(-c2nc3ccccc3[nH]2)cc1NC(=S)NC(=O)c1ccccc1Br,0.4,63*,0.6,38,-2.8
Brc1ccc(-n2cccc2/C=N/n2cnnc2)cc1,0.5,53*,0.3,74*,0.54
CCc1ccc(NC(=O)N(CCN2CCOCC2)Cc2ccc3c(c2)CCCN3CC)cc1,0.8,24,0.7,28,-0.09
Cc1cccn2c(=O)c(/C=C(\C#N)S(=O)(=O)c3ccccc3)c(N3CCN(C)CC3)nc12,0.2,75*,1.1,-10,-0.99
Cn1c(=O)c2c(nc(SCCCO)n2Cc2ccccc2Cl)n(C)c1=O,0.5,54*,0.7,34,1.3
CNC(=O)c1cc(C)c(-c2ccccc2)s1,1,3,0.6,41,-0.22
Cc1c(C(=O)Nc2ccc(OCc3ccccc3)cc2)cccc1[N+](=O)[O-],1.6,-58,1.1,-14,0.69
O=C(O)/C=C/C(=O)Nc1ccccc1C(=O)Nc1ccccc1,1,4,1.5,-48,-0.06
CCc1ccc(OCc2ccc(C(=O)NCc3ccccn3)o2)cc1,0.4,55*,0.3,71*,1.4
CCC1Oc2ccc(C)cc2N(CC(=O)NCCN2CCCCCC2)C1=O (stereo not drawn),0.9,9,0.9,6,0.52
O=C(NCCCn1ccnc1)C1CC(c2cccc(Br)c2)=NO1 (stereo not drawn),0.2,85*,0,100*,0.74
O=C(C(Cc1ccccc1)n1cccc1)N1CCCCCC1 (stereo not drawn),0.6,37,0.3,69*,.
O=C(O)c1ccc(NC(CSCc2cccc(F)c2)C(=O)O)c([N+](=O)[O-])c1 (stereo not drawn),0.4,62*,1.2,-15,-0.58
N=C1C(c2nc3ccccc3c(=O)[nH]2)=C(O)CN1CCO,1,-2,1,5,-0.49
O=C(COc1nc2ccccc2nc1N1CCOCC1)N1CCc2ccccc21,1,3,1.2,-19,1.6
CC#CCC(CC#CC)c1nc2ccccc2c(=O)n1N,.,.,.,.,0.21
COc1cccc(C2=NN(C(=O)c3ccccc3)C(O)(C(F)(F)F)C2)c1 (stereo not drawn),0.1,92*,0.1,89*,-0.79
COC(=O)c1ccc2c(c1)N(C)C(=O)CS2,0.9,6,0.9,11,0.26
CCn1c(=O)cc(SCC(=O)Nc2cccc(SC)c2)c2ccccc21,1.4,-39,0.9,9,-1.8
CCn1c(=O)n(CC(=O)NCc2ccccc2OC)c(=O)c2ccccc21,1.4,-44,0.5,54*,0.26
O=C(NCc1ccc(Cl)cc1)c1ccc(Cl)cc1[N+](=O)[O-],1.2,-24,0.7,27,0.04
SMILES,CYP2C9 activ,CYP2C9 inhib,CYP2C19 activ,CYP2C19 inh,PTK2B oligo ant
Cc1nn(C(C)C(=O)N2CCc3ccccc32)c(C)c1[N+](=O)[O-] (stereo not drawn),0.3,68*,0.4,55*,0.11
Cc1ccc(C(C)NC(=O)c2c(C)noc2C)cc1C (stereo not drawn),0.8,24,0.4,61*,0.33
COC(=O)CNc1nc(-c2ccccc2F)nc2ccccc12,0.8,19,1,4,-2.4
O=C(C1CCN(S(=O)(=O)N2CCC3(CC2)OCCO3)CC1)N1CCC(Cc2ccccc2)CC1,0.2,76*,0.4,58*,0.36
COc1cc(C)ccc1OCCCON1C(=O)CCC1=O,0.8,16,0.6,41,-0.22
O=C1CCCC2=C1C(c1c(Cl)nc3sccn13)C1=C(CCCC1=O)N2,0.7,35,0.7,27,.
COc1cccc(C(=O)Oc2cc(N)n(S(=O)(=O)c3ccc(C)cc3)n2)c1OC,0.2,76*,0.9,9,0.33
O=c1c(-c2ccccc2)[n+]([O-])c2ccccc2n1O,1,-3,1.2,-17,0.05
Cc1cc(Br)ccc1OCc1nc(-c2cccnc2)no1,1.1,-10,0.6,40,-0.04
CCSc1nc2cc(OC)c(OC)cc2c(=O)n1CC,0.5,52*,0.6,36,0.69
CCC(C)NS(=O)(=O)c1ccc(OCC(=O)Nc2ccc(F)cc2F)cc1 (stereo not drawn),.,.,.,.,1.8
COc1ccc(-c2cccc(C(=O)NCC(=O)O)c2)cc1,0.8,23,1,5,2.1
CC(C)CC(=O)Nc1nnn(C)n1,1.1,-6,0.8,15,0.09
O=C(Nc1cccnc1)C1CCCN1S(=O)(=O)c1ccc(Cl)c(Cl)c1 (stereo not drawn),0.3,69*,0.8,15,-0.25
Cc1nc(NCc2ccco2)c2c(C)c(C)sc2n1,0.2,82*,0.2,77*,0.9
COc1cccc(CN2C(=O)C3CCCN3c3ccc(S(=O)(=O)N4CCOCC4)cc32)c1 (stereo not drawn),0.4,62*,0.7,27,.
CCOC(=O)/C(=C\Nc1ccc(OC(F)(F)F)cc1)Sc1ncc(C(F)(F)F)cc1Cl,0.5,48,0.6,40,-0.55
CCOC(=O)N1CCC2(CC1)C(C#N)=C(N)OC1=C2C(=O)CC(C)(C)C1,0.5,54*,0.8,24,0.79
O=C(CCCNS(=O)(=O)c1cccs1)N1CCN(c2cccc(Cl)c2)CC1,0.8,24,0.7,27,-0.01
Cc1ccc(C(=O)Nc2ccccc2SCC2CSc3nc4ccccc4c(=O)n32)cc1 (stereo not drawn),0.7,33,0.7,35,-0.83
COc1ccc(S(=O)(=O)Nc2ccc(S(=O)(=O)N3CCCCC3)cc2)cc1,0.2,81*,0.8,16,-3
NC(=O)NCc1cccc(Cl)c1,1.1,-10,1.1,-14,0.67
CSC1=C(C#N)C(CC(C)C)C(C(C)=O)=C(C)N1 (stereo not drawn),0.5,49,0.2,82*,-0.67

# Compound activity as filed in PubChem.
